# Laboratory results: PubChem BioAssay (NCI)
# This is part of a sample that, as a whole, favours compounds with a hit. Of some 79,000 tested, about 15% had one in any assay. Unmarked numbers belong to inactive results. The source made the active and inactive calls. Cut-off read from the data, not from the text of the source: active = growth inhibition above about 70%; inactive = the rest.
# Key:
# [1] = NCI Yeast Anticancer Drug Screen. Data for the rad50 strain (AID 155);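 note: 0% = growth of vehicle-only cultures of the same strain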; details: S. cerevisiae rad50 strain growth inhibition, hits give high values
# How it was run: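 Genetically altered yeast (DNA repair pathway); compound treatment; growth inhibition vs vehicle ctrl.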
# [2] = NCI Yeast Anticancer Drug Screen. Data for the mec2-1 strain (AID 157); details: S. cerevisiae mec2-1 strain, hits give high values
# How it was run: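 Growth inhibition is read against vehicle-treated controls after compound exposure of the mec2-1 yeast strain, which is defective in DNA damage repair or cell cycle control.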
# [3] = NCI Yeast Anticancer Drug Screen. Data for the sgs1 mgt1 strain (AID 161);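 note: 0% = growth of cultures given vehicle only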; details: S. cerevisiae sgs1 mgt1 strain, hits give high values
# How it was run: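 Percent growth inhibition was derived by comparing compound-exposed mutant yeast with vehicle-exposed cultures. The strain carries alterations in DNA damage repair.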
# [4] = NCI Yeast Anticancer Drug Screen. Data for the cln2 rad14 strain (AID 165);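 note: 0% = growth equal to vehicle treated cultures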; details: S. cerevisiae cln2 rad14 strain, hits give high values
# How it was run: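 Growth inhibition, relative to vehicle-treated controls, is the read-out. The test organism is a yeast strain with defined genetic alterations, cln2 rad14.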
# [5] = NCI Yeast Anticancer Drug Screen. Data for the bub3 strain (AID 167); details: S. cerevisiae bub3 mutant strain, hits give high values
# How it was run: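 Yeast carrying a defined mutation is treated with each compound, and growth is compared with that of vehicle-exposed cells to give inhibition.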
# [6] = NCI Yeast Anticancer Drug Screen. Data for the mlh1 rad18 strain (AID 175); details: S. cerevisiae mlh1 rad18 strain growth inhibition, hits give high values
# How it was run: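 Cells of a genetically altered yeast strain, deficient in DNA damage repair, were treated with compound. Their growth was then compared with that of vehicle-treated cultures to give inhibition.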
# [7] = at 5.0 µM (retest, dose inferred, filed as 0.5)
# [8] = at 50.0 µM (retest, dose inferred, filed as 5.0)
Compound,"growth inhibition [1, 7] [%]","growth inhibition [1, 8]",growth inhibition ([1]; at 50.0 µM),"growth inhibition [2, 7] [%]","growth inhibition [2, 8]",growth inhibition ([2]; at 50.0 µM),"growth inhibition [3, 7] [%]","growth inhibition [3, 8]",growth inhibition ([3]; at 50.0 µM),"growth inhibition [4, 7] [%]","growth inhibition [4, 8]",growth inhibition ([4]; at 50.0 µM),"growth inhibition [5, 7] [%]","growth inhibition [5, 8]",growth inhibition ([5]; at 50.0 µM),"growth inhibition [6, 7]","growth inhibition [6, 8]",growth inhibition ([6]; at 50.0 µM)
CC1=C(C(=O)Nc2cc(O)ccc2O)C(c2cccc([N+](=O)[O-])c2)C(C(=O)Nc2cc(O)ccc2O)=C(C)N1,-8,20%,32.3%,-23,6%,25.9%,-14,15%,35.9%,-5,12%,46.8%,-7,0%,2.35%,-9%,20%,36.5%
Nc1c(-c2c(Cl)cccc2Cl)[n+]([O-])c2ccccc2[n+]1[O-],26,99% (active),75% (active),29,99% (active),38.9%,44,100% (active),74.7% (active),28,99% (active),69.3%,45,99% (active),66.8%,72% (active),99% (active),88.8% (active)
CSC(SC)(C(=O)O)c1cc(-c2c(Cl)cccc2Cl)no1,3,27%,39%,2,42%,44%,7,48%,95.5% (active),-1,-5%,17.1%,13,73% (active),51.6%,0%,36%,84.4% (active)
Oc1c(Cl)c2ccccc2c2ccccc12,-2,59%,98.6% (active),56,48%,99.2% (active),1,23%,99% (active),-1,24%,98.5% (active),37,76% (active),93.5% (active),8%,44%,98.7% (active)
O=C1/C(=C/c2ccccc2)CCCc2ccccc21,-2,28%,59.8%,7,62%,49.5%,14,79% (active),86% (active),-10,14%,19.7%,10,75% (active),74.8% (active),10%,73% (active),75% (active)
Cc1ccc(NC(=O)CSC(N)=O)cc1,4,92% (active),97.5% (active),4,96% (active),98.5% (active),3,94% (active),99.1% (active),2,94% (active),97.5% (active),4,96% (active),97.8% (active),2%,94% (active),97.7% (active)
CN(C)c1ccc(C(c2cc3c(cc2O)OCO3)N2CCCCC2)cc1 (configuration not stated),3,86% (active),99.3% (active),-4,98% (active),99.5% (active),8,88% (active),99.5% (active),-1,70% (active),98.3% (active),-5,97% (active),99.3% (active),-8%,97% (active),99.3% (active)
CCOC(=O)C(CO)c1nc2c([nH]c1=O)c(=O)n(C)c(=O)n2C (configuration not stated),5,18%,29.9%,14,17%,43.5%,33,60%,50.5%,-4,5%,-2.95%,6,39%,52.9%,17%,18%,83.5% (active)
O=[N+]([O-])c1ccc(Oc2c(Cl)cccc2Cl)cc1,-7,9%,-12.9%,-13,-5%,-11.7%,-6,-33%,5.4%,-9,-1%,-44.1%,14,19%,75.5% (active),-12%,13%,14.8%
C=C1CC(Cn2ccc(=O)[nH]c2=O)(c2ccc(Cl)cc2)OC1=O (configuration not stated),11,64%,47.9%,-4,85% (active),49.8%,-22,80% (active),70% (active),27,35%,39.5%,6,87% (active),65.8%,19%,81% (active),74.1% (active)
CC1=C(/C=C/C(C)=N/NC(N)=S)C(C)(C)CCC1,24,87% (active),84.5% (active),5,88% (active),80.5% (active),22,88% (active),65.8%,15,85% (active),76.9% (active),16,86% (active),80.1% (active),6%,89% (active),85% (active)
CCCCCCCCCC(=O)NN=C(C)C,-129,54%,93.1% (active),-49,45%,83.2% (active),-59,75% (active),-2.75%,-67,81% (active),88.2% (active),-72,41%,88% (active),-131%,46%,90.8% (active)
CCOC(=S)SCc1nc2ccccc2[nH]1,9,51%,87% (active),3,96% (active),80.7% (active),7,15%,82.6% (active),10,83% (active),69%,5,86% (active),76.8% (active),3%,93% (active),89.2% (active)
C=CC(=O)NC(=O)Nc1ccc(Cl)cc1,18,97% (active),98% (active),32,98% (active),98.2% (active),27,99% (active),98.9% (active),10,98% (active),97.5% (active),23,97% (active),98.3% (active),25%,99% (active),98.7% (active)
O=C(O)c1c2c(cc3c1CC1(Cc4cc5c(cc4C1=O)CCC5)C3)CCC2 (configuration not stated),67,67%,89.4% (active),58,58%,87.5% (active),57,57%,87.3% (active),37,37%,88.7% (active),42,42%,87.2% (active),55%,55%,86.5% (active)
C[n+]1c(-c2cccc(OCCOCCOc3cccc(-c4c5cc(N)ccc5c5ccc(N)cc5[n+]4C)c3)c2)c2cc(N)ccc2c2ccc(N)cc21,36,96% (active),85.5% (active),6,95% (active),82.7% (active),25,97% (active),81.3% (active),10,59%,62.9%,22,94% (active),78.8% (active),35%,95% (active),86.5% (active)
Cc1ccc(S(=O)(=O)Nc2ccccc2Cl)cc1,11,95% (active),94% (active),11,97% (active),77.3% (active),7,99% (active),96.5% (active),6,96% (active),88.5% (active),5,98% (active),94.2% (active),13%,97% (active),93.8% (active)
COc1ccc(/C=C(\C#N)c2ccccc2)cc1OC,0,55%,86.6% (active),-18,29%,87.3% (active),1,53%,88.5% (active),30,34%,54.5%,5,66%,84.4% (active),-6%,64%,90.2% (active)
COc1cc(C(=O)NC(CCC(=O)O)C(=O)O)ccc1N(C)Cc1cnc2nc(N)nc(N)c2n1 (configuration not stated),-4,66%,89.8% (active),-3,93% (active),97.2% (active),-7,44%,83.8% (active),2,-10%,-21.4%,-6,-6%,40.4%,-51%,29%,74.1% (active)
